Records with an inconclusive call do not appear. The source made the active and inactive calls. Unless noted, calls follow the shape of the dose curve; as a rule, active = well fitted curve in the direction sought with a large enough effect; inconclusive = small, poorly fitted or top-dose-only effect, or another doubt; inactive = no such curve, though single readings can be large; an effect the other way counts as inactive or inconclusive.
Columns and labels:
[1] = biological target: Cytochrome P450 1A2 (Homo sapiens) (UniProt P05177); test: p450-cyp1a2 (AID 410; calls by dose curve; also: potency is read from the fitted curve at half-maximal effect)
Sequence of Cytochrome P450 1A2 (Homo sapiens) (P05177 whole entry, looked up): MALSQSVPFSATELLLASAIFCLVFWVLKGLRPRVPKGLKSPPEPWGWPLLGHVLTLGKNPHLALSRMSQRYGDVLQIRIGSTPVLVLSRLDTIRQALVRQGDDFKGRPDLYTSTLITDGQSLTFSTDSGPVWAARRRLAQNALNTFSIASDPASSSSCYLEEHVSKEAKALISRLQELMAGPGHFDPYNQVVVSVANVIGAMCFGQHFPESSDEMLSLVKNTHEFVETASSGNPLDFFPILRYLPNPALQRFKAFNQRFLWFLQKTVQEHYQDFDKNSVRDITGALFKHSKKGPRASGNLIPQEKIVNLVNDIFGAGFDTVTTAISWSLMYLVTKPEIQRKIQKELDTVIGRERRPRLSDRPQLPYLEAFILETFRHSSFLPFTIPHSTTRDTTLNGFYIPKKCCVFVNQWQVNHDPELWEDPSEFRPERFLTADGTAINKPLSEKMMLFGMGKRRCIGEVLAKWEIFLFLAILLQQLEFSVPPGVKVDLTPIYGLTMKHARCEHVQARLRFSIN
In short: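 Human CYP1A2 (20nM) demethylated Luciferin-ME at its Km (100uM) in 100mM KPO4. After 10 min compound preincubation, NADPH regeneration ran the reaction 60 min at room temperature. Luciferin was read by luminescence, normalized to 57 uM furafylline.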

[2] = biological target: Glucocorticoid receptor (Homo sapiens) (UniProt P04150); test: GR-GFP Redistribution (AID 450;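 active = compounds whose dose series gives a full or clear partial fitted curve of increased nuclear translocation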; also: potency is read from the fitted curve at half-maximal effect)
Sequence of Glucocorticoid receptor (Homo sapiens) (P04150 whole entry, looked up, the tested form may be a part): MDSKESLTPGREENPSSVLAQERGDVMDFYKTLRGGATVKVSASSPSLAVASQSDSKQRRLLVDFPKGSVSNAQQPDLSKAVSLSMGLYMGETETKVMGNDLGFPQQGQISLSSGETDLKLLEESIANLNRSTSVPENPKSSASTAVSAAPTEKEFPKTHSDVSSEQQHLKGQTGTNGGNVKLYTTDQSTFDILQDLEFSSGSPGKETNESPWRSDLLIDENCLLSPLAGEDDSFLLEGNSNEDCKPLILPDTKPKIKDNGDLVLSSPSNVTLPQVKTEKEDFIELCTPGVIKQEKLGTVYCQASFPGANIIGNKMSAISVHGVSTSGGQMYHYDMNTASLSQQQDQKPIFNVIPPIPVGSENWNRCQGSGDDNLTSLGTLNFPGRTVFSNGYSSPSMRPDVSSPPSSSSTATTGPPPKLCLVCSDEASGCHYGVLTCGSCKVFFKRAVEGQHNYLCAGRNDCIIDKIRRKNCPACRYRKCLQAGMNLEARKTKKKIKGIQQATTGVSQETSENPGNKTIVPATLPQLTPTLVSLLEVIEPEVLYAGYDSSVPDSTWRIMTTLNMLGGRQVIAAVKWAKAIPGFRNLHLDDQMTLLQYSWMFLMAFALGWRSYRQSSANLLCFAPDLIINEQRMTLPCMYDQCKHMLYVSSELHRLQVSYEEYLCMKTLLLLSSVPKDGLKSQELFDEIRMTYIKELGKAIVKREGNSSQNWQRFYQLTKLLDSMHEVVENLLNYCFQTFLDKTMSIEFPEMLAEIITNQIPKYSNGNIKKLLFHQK

[3] = biological target: Glucocorticoid receptor (Homo sapiens) (UniProt P04150); test: GR-EFC Redistribution (AID 451; calls by dose curve; also: potency is read from the fitted curve at half-maximal effect); conditions: CHO-K1 GR-EFC translocation, beta-gal luminescence, 2 h
In short: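 CHO-K1 cells expressing nuclear EA and GR-ED fragments of b-gal; compounds titrated up to 46 uM final, 2 h at 37 C. GR nuclear translocation read as complemented b-gal luminescence after 1 h RT detection.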

[4] = biological target: Mitogen-activated protein kinase 10 (Mus musculus) (UniProt Q61831); test: JNK3 AlphaScreen Assay (AID 530; active = well fitted curve in either direction with a large enough effect, not every such curve was filed as active;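 also: kinase came from lysate of stimulated human HepG2 cells; signal reports phosphorylation of biotinylated GST-cJun 1-79 at Ser73 with 10 µM ATP; % is scaled to controls: 0 for no effect and ±100 for the full control effect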)
In short: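 qHTS format: compounds tested as titrations against IL-1beta/TNF-alpha-activated HepG2 lysate JNK3 with biotin-GST-cJun substrate and 10 uM ATP at room temperature. Loss of anti-phospho-cJun AlphaScreen signal indicates inhibition.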

[5] = biological target: 3',5'-cyclic-AMP phosphodiesterase 4B (Homo sapiens) (UniProt Q07343); test: qHTS Assay for Inhibitors of PDE-IV (AID 607; active = well fitted activation curve with a large enough effect in the main read-out, with a control signal flat, not every such curve was filed as active; also: % of control where 0% means no effect)
Sequence of 3',5'-cyclic-AMP phosphodiesterase 4B (Homo sapiens) (Q07343 whole entry, looked up): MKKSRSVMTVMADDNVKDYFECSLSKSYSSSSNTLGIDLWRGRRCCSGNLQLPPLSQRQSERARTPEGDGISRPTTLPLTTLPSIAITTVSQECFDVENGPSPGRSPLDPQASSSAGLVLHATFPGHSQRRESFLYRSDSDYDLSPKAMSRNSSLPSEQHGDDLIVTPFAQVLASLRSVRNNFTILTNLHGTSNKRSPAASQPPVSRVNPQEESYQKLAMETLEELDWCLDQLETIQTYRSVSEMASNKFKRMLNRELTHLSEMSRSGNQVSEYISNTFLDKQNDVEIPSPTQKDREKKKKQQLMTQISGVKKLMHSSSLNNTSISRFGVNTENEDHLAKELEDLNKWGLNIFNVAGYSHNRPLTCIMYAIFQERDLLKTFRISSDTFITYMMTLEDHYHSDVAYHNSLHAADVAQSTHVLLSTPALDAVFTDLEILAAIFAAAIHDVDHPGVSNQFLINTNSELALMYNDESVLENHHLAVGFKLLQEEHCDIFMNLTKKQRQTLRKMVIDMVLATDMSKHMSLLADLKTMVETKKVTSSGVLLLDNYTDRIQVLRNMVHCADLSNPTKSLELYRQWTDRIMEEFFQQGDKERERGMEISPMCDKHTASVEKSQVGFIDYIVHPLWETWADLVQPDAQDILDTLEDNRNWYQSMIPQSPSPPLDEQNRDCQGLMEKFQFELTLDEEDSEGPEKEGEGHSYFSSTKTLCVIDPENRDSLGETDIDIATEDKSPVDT
In short: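 Live HEK293 cells with a modified cyclic nucleotide-gated (CNG) channel report intracellular cAMP via membrane-potential dye fluorescence (ex 535/em 590 nm). Endogenous PDE-IV was targeted. Compounds were tested at up to 22.9 uM final; RO 20-1724 100 uM served as control.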

[6] = biological target: Cytochrome P450 2C19 (Homo sapiens) (UniProt P33261); test: qHTS Assay for Inhibitors and Substrates of Cytochrome P450 2C19 (AID 899); also: potency is read from the fitted curve at half-maximal effect; nearly all actives have a fitted effect of over 60% in size
Sequence of Cytochrome P450 2C19 (Homo sapiens) (P33261 whole entry, looked up): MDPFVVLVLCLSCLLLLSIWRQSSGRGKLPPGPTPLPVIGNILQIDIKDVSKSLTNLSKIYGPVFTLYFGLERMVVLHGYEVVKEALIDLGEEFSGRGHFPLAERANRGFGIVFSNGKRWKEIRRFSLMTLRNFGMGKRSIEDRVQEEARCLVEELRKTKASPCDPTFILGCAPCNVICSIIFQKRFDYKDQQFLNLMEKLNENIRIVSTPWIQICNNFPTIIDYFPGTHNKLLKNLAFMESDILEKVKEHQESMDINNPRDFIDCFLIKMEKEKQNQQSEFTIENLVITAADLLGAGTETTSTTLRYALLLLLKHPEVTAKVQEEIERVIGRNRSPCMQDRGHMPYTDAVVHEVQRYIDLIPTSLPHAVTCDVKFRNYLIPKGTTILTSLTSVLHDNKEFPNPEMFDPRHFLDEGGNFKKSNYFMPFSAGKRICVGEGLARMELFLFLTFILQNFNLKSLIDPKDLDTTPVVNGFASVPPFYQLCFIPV
In short: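 Luminescent read-out of luciferin formed from Luciferin-H EGE (10uM, equal to KM). Enzyme 5nM in 50mM KPO4; compound added, 10 min at 37C, then NADPH regenerating system for 60 min at 37C. Full inhibition defined by 57uM ketoconazole.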

[7] = biological target: ATP-dependent 6-phosphofructokinase (Trypanosoma brucei brucei) (UniProt O15648); test: qHTS Assay to Find Inhibitors of T. brucei phosphofructokinase: hit validation (AID 492961); also: % is scaled to controls: 0 for no effect and ±100 for the full control effect
Sequence of ATP-dependent 6-phosphofructokinase (Trypanosoma brucei brucei) (O15648 whole entry, looked up): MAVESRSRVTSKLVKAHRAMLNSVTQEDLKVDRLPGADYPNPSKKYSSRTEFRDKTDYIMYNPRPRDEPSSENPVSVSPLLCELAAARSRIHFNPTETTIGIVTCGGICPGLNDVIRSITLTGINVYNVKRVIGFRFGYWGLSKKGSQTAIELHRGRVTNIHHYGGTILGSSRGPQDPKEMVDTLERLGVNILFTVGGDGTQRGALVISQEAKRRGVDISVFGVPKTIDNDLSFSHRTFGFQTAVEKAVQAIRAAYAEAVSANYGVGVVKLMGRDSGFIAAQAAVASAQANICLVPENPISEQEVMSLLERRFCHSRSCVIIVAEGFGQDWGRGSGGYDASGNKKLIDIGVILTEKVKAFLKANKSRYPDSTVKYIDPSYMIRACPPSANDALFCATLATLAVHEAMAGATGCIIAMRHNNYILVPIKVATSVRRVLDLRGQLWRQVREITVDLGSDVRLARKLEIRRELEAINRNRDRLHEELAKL
In short: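 Luminescence from ADP-Glo reports ADP generated as T. brucei PFK (1.25 nM) phosphorylates 0.5 mM fructose-6-phosphate using 0.1 mM ATP. Reactions ran 45 min at room temperature, pH 8.0.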

[8] = biological target: Ubiquitin carboxyl-terminal hydrolase 1 (Homo sapiens) (UniProt O94782); test: Inhibitors of USP1/UAF1: Pilot qHTS (AID 504865);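 also: rhodamine fluorescence freed from ubiquitin-rhodamine substrate followed over time; top concentration of the series differs between compounds; % is scaled to controls: 0 for no effect and ±100 for the full control effect; nearly all actives have a fitted effect of over 35% in size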
Sequence of Ubiquitin carboxyl-terminal hydrolase 1 (Homo sapiens) (O94782 whole entry, looked up): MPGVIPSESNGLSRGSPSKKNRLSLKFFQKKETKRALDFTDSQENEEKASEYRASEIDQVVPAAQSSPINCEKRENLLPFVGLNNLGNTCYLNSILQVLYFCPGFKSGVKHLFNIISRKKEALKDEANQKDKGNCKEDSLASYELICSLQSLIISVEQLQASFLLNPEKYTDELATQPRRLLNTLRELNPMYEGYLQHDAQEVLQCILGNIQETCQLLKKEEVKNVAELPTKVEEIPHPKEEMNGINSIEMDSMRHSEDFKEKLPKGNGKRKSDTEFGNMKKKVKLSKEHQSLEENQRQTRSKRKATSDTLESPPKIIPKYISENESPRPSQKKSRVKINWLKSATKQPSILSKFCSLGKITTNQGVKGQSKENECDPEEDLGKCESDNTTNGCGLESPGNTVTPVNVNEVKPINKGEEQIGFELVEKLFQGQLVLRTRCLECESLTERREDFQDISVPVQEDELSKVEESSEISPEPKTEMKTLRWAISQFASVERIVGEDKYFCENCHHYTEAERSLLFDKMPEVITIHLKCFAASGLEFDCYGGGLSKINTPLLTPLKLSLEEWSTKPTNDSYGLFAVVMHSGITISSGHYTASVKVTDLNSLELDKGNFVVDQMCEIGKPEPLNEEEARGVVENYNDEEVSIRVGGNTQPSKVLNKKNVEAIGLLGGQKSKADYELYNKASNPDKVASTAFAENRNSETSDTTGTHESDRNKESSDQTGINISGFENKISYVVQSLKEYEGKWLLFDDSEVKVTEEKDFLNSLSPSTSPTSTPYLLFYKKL
In short: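 Deubiquitinase activity followed as kinetic rhodamine fluorescence release from 150 nM Ub-Rho. 1 nM USP1/UAF1 with compound, after 15 min room-temperature preincubation, in HEPES pH 7.8 buffer containing TCEP, EDTA, BSA and Tween-20.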

[9] = biological target: DNA dC->dU-editing enzyme APOBEC-3G (Homo sapiens) (UniProt Q9HC16); test: qHTS for inhibitors of Vif-A3G interactions: Validation (AID 588379); also: 0% is about no effect
Sequence of DNA dC->dU-editing enzyme APOBEC-3G (Homo sapiens) (Q9HC16 whole entry, looked up): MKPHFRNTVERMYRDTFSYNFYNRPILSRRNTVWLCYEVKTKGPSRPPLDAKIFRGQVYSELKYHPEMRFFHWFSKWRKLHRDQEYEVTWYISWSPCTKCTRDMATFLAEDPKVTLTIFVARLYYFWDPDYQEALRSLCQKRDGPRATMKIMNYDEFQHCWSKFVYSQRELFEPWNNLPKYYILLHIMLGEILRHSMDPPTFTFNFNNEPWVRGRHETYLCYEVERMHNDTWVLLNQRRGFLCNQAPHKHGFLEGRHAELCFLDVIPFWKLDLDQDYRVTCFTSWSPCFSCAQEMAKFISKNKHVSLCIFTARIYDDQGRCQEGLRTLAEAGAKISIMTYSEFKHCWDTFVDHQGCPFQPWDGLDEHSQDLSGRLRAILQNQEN
In short: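 HeLa cells stably expressing Vif and A3G-eYFP, 700 cells/well, incubated overnight at 37 deg C, then exposed to compound overnight at 37 deg C. Inhibition of Vif-mediated degradation read as increased yellow fluorescence (Ex 488/Em 500-530) by laser-scanning cytometry.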

[10] = biological target: Luciferin 4-monooxygenase (Photinus pyralis) (UniProt P08659); test: Biochemical firefly luciferase enzyme assay for NPC (AID 624030);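 also: purified P. pyralis luciferase at 10 nM with luciferin and ATP substrate; 0% = DMSO and -100% = full luciferase inhibition by PTC124 control; nearly all actives have a fitted effect of over 70% in size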
Sequence of Luciferin 4-monooxygenase (Photinus pyralis) (P08659 whole entry, looked up): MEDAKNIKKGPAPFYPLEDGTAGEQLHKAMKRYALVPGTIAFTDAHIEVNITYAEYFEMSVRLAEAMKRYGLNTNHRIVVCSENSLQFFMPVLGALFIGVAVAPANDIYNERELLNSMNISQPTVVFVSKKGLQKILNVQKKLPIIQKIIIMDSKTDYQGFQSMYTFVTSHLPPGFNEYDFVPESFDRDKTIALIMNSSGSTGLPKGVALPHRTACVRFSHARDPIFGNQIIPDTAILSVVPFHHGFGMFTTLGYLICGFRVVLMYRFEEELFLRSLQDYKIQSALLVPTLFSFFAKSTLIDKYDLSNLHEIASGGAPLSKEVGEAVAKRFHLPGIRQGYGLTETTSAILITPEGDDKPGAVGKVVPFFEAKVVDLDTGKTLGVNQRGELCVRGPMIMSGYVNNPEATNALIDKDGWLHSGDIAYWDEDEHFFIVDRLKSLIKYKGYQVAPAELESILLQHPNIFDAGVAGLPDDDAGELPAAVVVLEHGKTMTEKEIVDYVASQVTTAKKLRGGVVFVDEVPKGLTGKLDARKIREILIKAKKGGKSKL
In short: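 Purified P. pyralis luciferase at 10 nM in 50 mM Tris Acetate (final), luminescence read within 5 minutes of enzyme addition to compounds. Activity normalised to PTC124 versus DMSO; concentration-response curves classed by r2, magnitude and activity.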

[11] = S16 Schwann cell viability assay (CellTiter-Glo assay) (AID 624031);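 also: cellular ATP luminescence as a viability measure; plate controls were DMSO-treated cells for no effect and cell-free wells for full effect; nearly all actives have a fitted effect of over 70% in size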
In short: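 Untransfected S16 rat Schwann cells; compound 24 h, 37 °C/5% CO2; CellTiter-Glo ATP luminescence. % activity vs no-cell wells and DMSO controls (0%); concentration-effect curves classed by r2, response magnitude, activity.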

[12] = S16 Schwann cell PMP22 intronic element firefly luciferase assay (AID 624032);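 also: plate controls were DMSO for no effect and PTC124 positive control mean for full effect; nearly all actives have a fitted effect of over 30% in size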
In short: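 Rat S16 Schwann cells stably carrying firefly luciferase driven by a PMP22 intronic element, in 10% FBS, treated 24 h at 37 C. ONE-Glo luminescence normalized to PTC124 control and DMSO (0%); curves classed by r2, magnitude and activity.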

[13] = S16 Schwann cell PMP22 intronic element beta-lactamase assay (AID 624044; calls by dose curve;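 also: 0% = DMSO and -100% = potassium clavulanate positive control; nearly all actives have a fitted effect of over 15% in size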); conditions: S16 rat Schwann cells, PMP22 element beta-lactamase FRET, 24 h; ratio activity, negative = inhibition: at 38.3 µM (top of the series)
In short: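 Rat S16 Schwann cells with beta-Lac driven by a PMP22 intronic element, compound-treated 24 h at 37 °C. LiveBLAzer FRET B/G read: 460 nm normalized to potassium clavulanate vs DMSO; 535 nm FRET as viability; concentration-effect curves classified.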

[14] = qHTS profiling for inhibitors of Plasmodium falciparum proliferation (AID 504749);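 also: 0% = DMSO vehicle and full inhibition = artemisinin control; nearly all actives have a fitted effect of over 60% in size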; conditions: P. falciparum in erythrocytes, SYBR Green DNA, 72 h, at 28.7 µM (top of the series)
In short: (§1)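 Readout was DNA-dye fluorescence from lysed cultures, ex 485/em 535 nm. Parasitized red cells had grown 72 h with compound; data scaled between 0.29 uM artemisinin and DMSO wells and corrected using vehicle-only plates.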

3D7 = test: as above; conditions: P. falciparum in erythrocytes, SYBR Green DNA, 72 h; series mostly up to 28.7 µM
In short: as §1

7G8 = test: as above; conditions: P. falciparum in erythrocytes, SYBR Green DNA, 72 h; series mostly up to 28.7 µM
In short: as §1

AA1029 = test: as above; conditions: P. falciparum in erythrocytes, SYBR Green DNA, 72 h; series mostly up to 28.7 µM
In short: as §1

AS120 = test: as above; conditions: P. falciparum in erythrocytes, SYBR Green DNA, 72 h; series mostly up to 28.7 µM
In short: as §1

ATS189 = test: as above; conditions: P. falciparum in erythrocytes, SYBR Green DNA, 72 h; series mostly up to 28.7 µM
In short: as §1

ATS95 = test: as above; conditions: P. falciparum in erythrocytes, SYBR Green DNA, 72 h; series mostly up to 28.7 µM
In short: as §1

C2A = test: as above; conditions: P. falciparum in erythrocytes, SYBR Green DNA, 72 h; series mostly up to 28.7 µM
In short: as §1

CP185 = test: as above; conditions: P. falciparum in erythrocytes, SYBR Green DNA, 72 h; series mostly up to 28.7 µM
In short: as §1

CP191 = test: as above; conditions: P. falciparum in erythrocytes, SYBR Green DNA, 72 h; series mostly up to 28.7 µM
In short: as §1

CP192 = test: as above; conditions: P. falciparum in erythrocytes, SYBR Green DNA, 72 h; series mostly up to 28.7 µM
In short: as §1

CP194 = test: as above; conditions: P. falciparum in erythrocytes, SYBR Green DNA, 72 h; series mostly up to 28.7 µM
In short: as §1

CP201 = test: as above; conditions: P. falciparum in erythrocytes, SYBR Green DNA, 72 h; series mostly up to 28.7 µM
In short: as §1

CP203 = test: as above; conditions: P. falciparum in erythrocytes, SYBR Green DNA, 72 h; series mostly up to 28.7 µM
In short: as §1

CP211 = test: as above; conditions: P. falciparum in erythrocytes, SYBR Green DNA, 72 h; series mostly up to 28.7 µM
In short: as §1

CP215 = test: as above; conditions: P. falciparum in erythrocytes, SYBR Green DNA, 72 h; series mostly up to 28.7 µM
In short: as §1

CP217 = test: as above; conditions: P. falciparum in erythrocytes, SYBR Green DNA, 72 h; series mostly up to 28.7 µM
In short: as §1

CP237 = test: as above; conditions: P. falciparum in erythrocytes, SYBR Green DNA, 72 h; series mostly up to 28.7 µM
In short: as §1

CP238 = test: as above; conditions: P. falciparum in erythrocytes, SYBR Green DNA, 72 h; series mostly up to 28.7 µM
In short: as §1

CP247 = test: as above; conditions: P. falciparum in erythrocytes, SYBR Green DNA, 72 h; series mostly up to 28.7 µM
In short: as §1

CP250 = test: as above; conditions: P. falciparum in erythrocytes, SYBR Green DNA, 72 h; series mostly up to 28.7 µM
In short: as §1

CP252 = test: as above; conditions: P. falciparum in erythrocytes, SYBR Green DNA, 72 h; series mostly up to 28.7 µM
In short: as §1

CP256 = test: as above; conditions: P. falciparum in erythrocytes, SYBR Green DNA, 72 h; series mostly up to 28.7 µM
In short: as §1

O=C(O)[C@H]1C[C@@H](CP(=O)(O)O)CCN1
inactive: Potency [2] > 46 µM | Potency [3] > 46 µM | Potency [4] | Potency [5] | Potency [7] | Potency [8] | outcome [9] | Potency [10] | Potency [11] | Potency [12] | Potency [13] | activity, negative = inhibition ([14]; parasite line A) -7.9% | activity, negative = inhibition ([14]; parasite line B) -2.91% | Potency (3D7) | Potency (7G8) | Potency (AA1029) | Potency (AS120) | Potency (ATS189) | Potency (ATS95) | Potency (C2A) | Potency (CP185) | Potency (CP191) | Potency (CP192) | Potency (CP194) | Potency (CP201) | Potency (CP203) | Potency (CP211) | Potency (CP215) | Potency (CP217) | Potency (CP237) | Potency (CP238) | Potency (CP247) | Potency (CP250) | Potency (CP252) | Potency (CP256)
active: Potency [1] 25.1 µM | Potency [6] 7.94 µM

— PubChem BioAssay (NCATS)
